From PubChem BioAssay
FBPA coupling cs: inhibits coupling enzyme system, counter-screen for aldolase hits; coupling enzyme system counterscreen, AmpLite Red fluorescence; activity change, negative = inhibition, % at 58.2 µM, hits read low; 0.67% of 290,000 active; in the data active = activity change below about -30%; note: % is set by controls: 0 for no effect and ±100 for the full control effect
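Compounds tested against the coupling enzymes alone at 57.5 uM final; readout was AmpLite Red fluorescence (525/598 nm) after 20 min at RT.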
TexasRed fluor: alters Texas Red total fluorescence, flagging assay interference; AID 1479; 0.29% of 280,000 active; TRb/SRC2 Texas Red total fluorescence interference; Potency, µM (series often up to 106 µM), without a hit: top-dose fluorescence change, negative = quenching; active = well fitted curve in either direction with a large enough effect; inconclusive = small, poorly fitted or top-dose-only effect; note: potency is the fitted concentration of half-maximal effect; % is set by controls: 0 for no effect and ±100 for the full control effect
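Human TRb ligand-binding domain at 0.6 uM with 20 nM Texas Red SRC2 peptide in Tris buffer containing 1 uM T3 and 5% DMSO, incubated with compound 5 h at ambient temperature. Total fluorescence (555/632 nm) calculated as parallel + 2 × perpendicular.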
HTT aggregate: mutant huntingtin aggregation inhibition | PC12 HttQ103-GFP aggregates, Acumen cytometry, 40 h | Potency, µM (titrated, usually from 46.1 µM), for inactives: at the top dose activity change, negative = inhibition, actives largely listed as inhibitors | 1.1% of 220,000 active; note: potency is the fitted concentration of half-maximal effect; % is set by controls: 0 for no effect and ±100 for the full control effect; nearly all actives have a fitted effect of over 60% in size
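Aggregate formation scored by laser-scanning cytometer (488 excitation, 500–530 emission) in lysed PC12 cells expressing Q103-GFP after 100 nM tebufenozide induction; library tested in dose series, with ATPLite reagent added in the multiplex.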
HTT ATP protect: Huntington cell model cytoprotection by ATP luminescence; PC12 HTT-Q103 induced, cytoprotection, ATP luminescence, 40 h; Potency, µM (series often up to 56.4 µM), for inactives: cytoprotection (ATP increase), usual class: activators; 0.14% of 230,000 active; AID 1471; note: potency is the fitted concentration of half-maximal effect; % of control where 0% means no effect; nearly all actives have a fitted effect of over 45% in size
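PC12 cells stably carrying ecdysone-inducible Htt exon 1 (Q103)–GFP were induced with 100 nM tebufenozide (final) alongside library compounds in a dose series. Cytoprotection was scored as retained ATP by ATPlite luminescence.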
TRb SRC2 PPI: disrupts binding of human TR beta to SRC2 | 0.065% of 280,000 active | Potency, µM (doses to about 106 µM), for inactives: top-dose activity change, negative = inhibition, most hits filed as inhibitors | AID 1469 | TRbeta-SRC2 peptide binding, fluorescence polarization; receptor liganded with 1 µM T3 | P10828;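 note: potency is the fitted concentration of half-maximal effect; plate controls were bound peptide for no effect and peptide without receptor for full effect; nearly all actives have a fitted effect of over 50% in size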
Target sequence (P10828 whole entry, looked up): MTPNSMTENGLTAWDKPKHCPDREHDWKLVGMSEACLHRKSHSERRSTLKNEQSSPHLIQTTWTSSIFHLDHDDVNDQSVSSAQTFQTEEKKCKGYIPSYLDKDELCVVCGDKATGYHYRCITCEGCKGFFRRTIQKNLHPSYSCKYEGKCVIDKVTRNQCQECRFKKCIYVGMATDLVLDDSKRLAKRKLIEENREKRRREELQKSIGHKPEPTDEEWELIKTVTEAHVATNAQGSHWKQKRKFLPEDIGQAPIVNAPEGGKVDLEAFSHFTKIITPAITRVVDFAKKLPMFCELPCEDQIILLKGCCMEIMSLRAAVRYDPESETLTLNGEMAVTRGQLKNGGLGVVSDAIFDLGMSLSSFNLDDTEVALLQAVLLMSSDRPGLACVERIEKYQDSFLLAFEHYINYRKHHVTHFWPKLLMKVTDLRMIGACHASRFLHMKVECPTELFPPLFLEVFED
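Human TRb ligand-binding domain (0.6 uM) is mixed with 20 nM Texas Red SRC2 peptide and 1 uM T3; after compound addition and 5 hr at ambient temperature, polarization is measured and normalized to unbound and bound controls.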
KDM4E inh: JMJD2E (human) inhibition; JMJD2E catalytic domain, FDH-coupled NADH fluorescence (FDH is formaldehyde dehydrogenase); B2RXH2; Potency, µM (titrated, usually from 57.1 µM), without a hit: at the top dose activity change, negative = inhibition, usual class: inhibitors; AID 2147; 1.6% of 230,000 active; active = well fitted inhibition curve with a large enough effect, not every such curve was filed as active; inconclusive = small, poorly fitted or top-dose-only effect, or another doubt; inactive = no such curve, though single readings can be large or run the other way;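 note: potency is the fitted concentration of half-maximal effect; 0% = wells with enzyme and -100% = buffer wells without enzyme; nearly all actives have a fitted effect of over 50% in size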
Target sequence (B2RXH2 1-337 limits assumed): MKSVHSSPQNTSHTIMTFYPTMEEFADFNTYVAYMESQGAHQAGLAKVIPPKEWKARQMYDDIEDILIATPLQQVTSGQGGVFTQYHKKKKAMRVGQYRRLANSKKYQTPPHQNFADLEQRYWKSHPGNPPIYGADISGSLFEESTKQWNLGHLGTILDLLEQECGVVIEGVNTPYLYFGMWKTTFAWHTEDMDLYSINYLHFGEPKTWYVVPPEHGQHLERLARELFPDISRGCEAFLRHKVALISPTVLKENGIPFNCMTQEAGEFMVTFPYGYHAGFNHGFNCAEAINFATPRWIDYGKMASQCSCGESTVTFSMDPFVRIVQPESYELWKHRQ
Starred values were filed as active, the others as inactive; ? = inconclusive; · = no result shown; ! = not confirmed by another sample; [ ] = dose if it differs, or a comment. Shown are actives, neighbours in structure and some others; about 2% of the full set was active somewhere. Unless noted, calls come from the whole dose curve; as a rule, active = well fitted curve in the direction sought with a large enough effect; inconclusive = small, poorly fitted or top-dose-only effect, or another doubt; inactive = no such curve, though single readings can be large; an effect the other way counts as inactive or inconclusive.

SMILES | FBPA coupling cs | TexasRed fluor | HTT aggregate | HTT ATP protect | TRb SRC2 PPI | KDM4E inh
O=C1c2ccccc2C(=O)C12OC2c1cccc2ccccc12 (centres undefined) | -58* | 6% | 35µM* | -5%[10 µM] | -1% | ?
Fc1ccc(-[n+]2nc(Nc3ccccc3)sc2-c2c3ccccc3cc3ccccc23)cc1 | -31* | · | · | · | · | ·
COc1ccc(CCn2c(=O)c3cccnc3n(CC(=O)Nc3c(C)cccc3C)c2=O)cc1OC | · | -2% | · | · | 0% | ·
COC(=O)C1=C(C)N(Cc2ccc(C)cc2)C(=O)/C1=C\c1ccc(O)c(OC)c1 | -12 | 3% | ? | -56% | -1% | -28%
Cc1ccc(CNc2nc3nc(C)c(Cl)c(C)n3n2)cc1 | · | 8% | · | · | -6% | ·
Cc1ccc(CN(Cc2ccco2)C(=O)COc2cccc(C)c2C)o1 | · | -1% | · | · | 0% | ·
Cc1ccc(-n2c(-c3ccc(Br)cc3)c[n+]3c2CCc2ccc4cccnc4c2-3)cc1 | · | -2% | 1.8µM* | -111% | 2% | ?
CCc1cc(-c2n[nH]c(C)c2-c2ccccc2Cl)c(O)cc1OC | -35* | · | · | · | · | ·
CC(C)O.CC(C)O.CC(C)O.CC(C)O.[Ti] | · | -2%[201 µM] | · | · | -2%[201 µM] | ·
CCOc1c(Cl)cc(CNc2ccc(S(N)(=O)=O)cc2)cc1OC | 1 | 0% | 2% | 13%[10 µM] | 5% | 3%
O=C(c1ccc(S(=O)(=O)Nc2ccc(F)cc2)cc1)N1CCN(c2ccccn2)CC1 | 1 | -1% | 14µM* | -39% | 2% | -9%
Cc1ncc(C[n+]2csc(CCOC(=O)CC34CC5CC(CC(C5)C3)C4)c2C)c(N)n1 | -1 | -3% | 6% | 22%[10 µM] | 2% | -3%
CCOc1ccc(-c2nnc(N3CCCCC3)c3ccccc23)cc1 | 5 | -1% | 11µM* | -38% | -7% | -3%
Cc1sc2nc(CN3CCCC3)nc(Cl)c2c1C | 0 | -3%[53 µM] | 13µM* | 18%[10 µM] | -3%[53 µM] | ?
Cc1cccc2[nH]c3c(N4CCN(C(=O)c5ccco5)CC4)ncnc3c12 | 0 | 1% | -30% | -42% | -3% | ?
CC(C)Cn1c(N)c(C(=O)CSc2ccc3c(c2)OCCO3)c(=O)n(C)c1=O | -1 | -3% | 2µM* | -26% | 0% | 1%
Cc1cc(C)c2[nH]c(=O)c(C(c3nnnn3C(C)(C)C)N(Cc3ccco3)CC3CCCO3)cc2c1 (centres undefined) | -40* | -5% | 8% | -8% | -6% | -8%
COc1ccc(-c2ccc(C(c3c(C)[nH][nH]c3=O)c3c(C)[nH][nH]c3=O)o2)c([N+](=O)[O-])c1 | -49* | -4% | -8% | 14% | ? | 38%
COc1cccc(CNCCCSc2nnnn2C)c1 | · | 1000µM*[quencher] | · | · | -21% | ·
O=C(CNC1=NCCC1)c1ccc(Cl)cc1 | -36* | 1% | ? | 30%[10 µM] | -9% | -7%
O=[N+]([O-])c1cc(C(F)(F)F)ccc1N1CCN(CCO)CC1 | 3 | -1% | 5% | -20% | 4% | -8%
CCOC(=O)c1cnc2ccc(Cl)cc2c1N1CCN(C)CC1 | 7 | 0% | -17% | 2% | -1% | 1%
Cc1ccccc1C(=O)Nc1cccc(NC(=O)c2ccc(C(C)(C)C)cc2)c1 | · | 0.16µM*[quencher] | · | · | -24%[53 µM] | ·
COc1ccc(N2CSC3=C(C#N)C(c4ccc(OC)c(OC)c4)CC(=O)N3C2)c(OC)c1 (centres undefined) | -43* | 2% | -13% | -8% | 1% | -24%
CCCCC1OC23CCCCC2C(C#N)(C#N)C1(C#N)C(=N)O3 (centres undefined) | -45* | 4% | -10% | 7%[10 µM] | 7% | 6%
SMILES | FBPA coupling cs | TexasRed fluor | HTT aggregate | HTT ATP protect | TRb SRC2 PPI | KDM4E inh
CCCCC(=O)NC(=S)NNC(=O)c1ccc(OC)cc1 | 1 | -4% | 10µM* | 11%[10 µM] | -2% | ?
O=C1N=C(N2CCOCC2)S/C1=C/c1cccs1 | 2 | -2% | 0% | -14% | -3% | -7%
CCOC(=O)C(C)NC(=O)c1cc2c(=O)[nH]c3ccc(C)cc3c2s1 (centres undefined) | · | 5% | · | · | 0% | ·
CCCCn1c2c(c(=N)c3c1CCC3)CCC2 | 0 | 0% | ? | -28%[0.074 µM] | -6% | -5%
Cc1cccc(N2CC(C)Cn3c2nc2c3c(=O)n(CC(=O)O)c(=O)n2C)c1 (centres undefined) | · | 10µM*[quencher] | · | · | 0% | ·
O=C(Nc1sc2c(c1C(=O)O)CCCC2)c1ccc(Cl)cc1 | -36* | · | · | · | · | ·
O=c1c2c([N+](=O)[O-])cc([N+](=O)[O-])cc2sn1-c1ccc(Br)cc1 | 0 | 5% | 6% | 5%[10 µM] | 4% | 3.5µM*
Cc1cc(C(=O)COC(=O)c2ccccc2Br)c(C)n1CC1CCCO1 (centres undefined) | -6 | 0% | 41%[9.22 µM] | -27%[10 µM] | 3% | 18%
Cc1cc(C)c2nc(N(Cc3cccnc3)C(=O)CCOc3ccccc3)sc2c1 | · | 1% | · | · | 2% | ·
Nc1ncc(Br)cc1N=Cc1ccccc1 | -48* | -1% | ? | 10%[10 µM] | -4% | -3%
Cn1c(=NC(=O)c2ccc(S(=O)(=O)N3CCCC3)cc2)sc2cc(F)ccc21 | · | 3% | · | · | -2% | ·
Cc1c(Cl)cccc1NC(=O)CSc1cc(-c2ccccc2)ncn1 | · | -5% | · | · | 2% | ·
O=S(=O)(NCc1csc(-c2ccccc2)n1)c1ccc(Cl)s1 | -36* | -3% | -4% | 13% | 3% | 3%
CN=c1scc(-c2ccccc2F)n1/N=C/c1ccc[nH]1 | -1 | -4% | -11% | -178% | 0% | -8%
CC(C)C(=O)NC(c1ccccc1)c1cc([N+](=O)[O-])c2cccnc2c1O (centres undefined) | -9 | -6% | 8.9µM* | -8%[10 µM] | 10% | ?
COC(=O)c1cc(NC(=O)[C@H](CCS(C)(=O)=O)N2Cc3ccccc3C2=O)cc(C(=O)OC)c1 | · | ? | · | · | -1% | ·
COc1ccccc1-c1nnc(SCC(=O)NCc2c(C)c(Cl)cc(C(C)C)c2O)o1 | -3 | -2% | 13µM* | -24% | 2% | 3%
CCCCCCCCCCCCCC[N+](C)(C)C | · | -2% | 16µM* | -107% | 3% | ·
Cc1cc(Nc2ccccc2)nc(NCc2ccccc2)n1 | 1 | -4% | 6.3µM* | 7%[10 µM] | 1% | ?
O=C(CSc1nc2c([nH]c3ccccc32)c(=O)n1-c1ccc(F)cc1)NCc1ccccc1 | · | 4% | · | · | 3% | ·
O=C(CN1CCOCC1)NCc1ccccc1 | 2 | 1% | 0.32µM* | -13% | -7% | -3%
